# Screening data deposited in PubChem by The Scripps Research Institute Molecular Screening Center.
# A selection: hits, their analogues and other compounds. The true share with any hit is near 4.6%.
# hgDAF-12 ag: H. glycines DAF-12 receptor agonists, primary screen, cell-based, luminescence, HEK293, GAL4 fusion, UAS-luciferase; activation, % at 6.8 µM; AID 687014, 2013; 370,000 compounds, 1.8% hits; HEK293 GAL4-hgDAF12 UAS-luciferase reporter, agonist luminescence; normalized to butyrate control;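 active means activation above a cutoff set at the mean of all screened compounds plus 3 SD, cut at about 10% in these data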;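 further: 0% = DMSO wells and 100% = sodium butyrate wells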
# ssDAF12 agonist: S. stercoralis DAF-12 nuclear receptor activators, primary screen, cell-based, luminescence, HEK293, GRIP1 co-expression, lit1-tk-luc. Nuclear hormone receptor DAF-12 (Strongyloides stercoralis). AID 652126, 2013. 370,000 compounds, 1% hits. activation, % at 6.8 µM. HEK293 ssDAF-12/GRIP1 lit1-tk-luc reporter; % of 3 µM dafachronic acid response;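 active means activation above the mean over all tested compounds plus 3 SD, cut at about 0.9% in these data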;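 further: 0% = DMSO-only wells and 100% = 3 µM delta7-dafachronic acid wells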
# DAX1 inh-1: DAX1 (NR0B1) inhibitors, primary screen, cell-based, HEK293, Gal4-DAX1, luciferase luminescence; Nuclear receptor subfamily 0 group B member 1 (Homo sapiens), P51843; 340,000 compounds, 0.99% hits; inhibition, % at 6.75 µM; HEK293 Gal4-DAX1 luciferase reporter; AID 504766, 2011;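 active means inhibition above the mean over all tested compounds plus 3 SD, cut at about 4.2% in these data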;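 further: 0% = DAX1-transfected cells with DMSO and 100% = empty-vector control cells with DMSO; inhibition shows as a rise in luminescence from relieved DAX1 repression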
# hcDAF-12 act: H. contortus DAF-12 nuclear receptor activators, primary screen, cell-based, luminescence, HEK293, lit1-tk-luc reporter; HEK293 hcDAF-12 lit1-tk-luc reporter; 0% DMSO, 100% Δ7-dafachronic acid; activation, % at 6.8 µM; 370,000 compounds, 1.4% hits; AID 652067, 2013;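 active means activation above the mean of all tested compounds plus 3 SD, cut at about 5.5% in these data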;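 further: 100% = response to 3 µM Δ7-dafachronic acid high control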
# DAX1 inh-2: DAX1 (NR0B1) inhibitors on StAR promoter, primary screen, cell-based, luminescence, SF-1 (NR5A1), full-length DAX-1 | HEK293T StAR-luciferase reporter, SF-1/DAX-1 repression relief | inhibition, % at 6.8 µM | 370,000 compounds, 1.1% hits | AID 652010, 2013;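 active means inhibition above the mean over all tested compounds plus 3 SD, cut at about 3.6% in these data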;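 further: 0% = DAX-1 cells with DMSO and 100% = cells lacking DAX-1 with DMSO; higher inhibition means more luminescence from relief of DAX-1 repression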
# Wee1 stabilizer: Wee1 degradation inhibitors, primary screen, cell-based, HeLa, Wee1K328M-luciferase, luminescence; reporter increase, % at 5 µM; Wee1-like protein kinase (Homo sapiens), P30291; 220,000 compounds, 1.2% hits; HeLa Luc-Wee1K328M stability; 100% = proteasome inhibitor MG132 effect; AID 1321, 2008;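 active means activation above the mean of all tested compounds plus 3 SD, set per screening run, cut at about 8.8% in these data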;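 further: cells exposed to compound for 20 h before luminescence read; 0% = DMSO alone and 100% = MG132 at 30 µM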
# Target sequence (P30291 whole entry K328M): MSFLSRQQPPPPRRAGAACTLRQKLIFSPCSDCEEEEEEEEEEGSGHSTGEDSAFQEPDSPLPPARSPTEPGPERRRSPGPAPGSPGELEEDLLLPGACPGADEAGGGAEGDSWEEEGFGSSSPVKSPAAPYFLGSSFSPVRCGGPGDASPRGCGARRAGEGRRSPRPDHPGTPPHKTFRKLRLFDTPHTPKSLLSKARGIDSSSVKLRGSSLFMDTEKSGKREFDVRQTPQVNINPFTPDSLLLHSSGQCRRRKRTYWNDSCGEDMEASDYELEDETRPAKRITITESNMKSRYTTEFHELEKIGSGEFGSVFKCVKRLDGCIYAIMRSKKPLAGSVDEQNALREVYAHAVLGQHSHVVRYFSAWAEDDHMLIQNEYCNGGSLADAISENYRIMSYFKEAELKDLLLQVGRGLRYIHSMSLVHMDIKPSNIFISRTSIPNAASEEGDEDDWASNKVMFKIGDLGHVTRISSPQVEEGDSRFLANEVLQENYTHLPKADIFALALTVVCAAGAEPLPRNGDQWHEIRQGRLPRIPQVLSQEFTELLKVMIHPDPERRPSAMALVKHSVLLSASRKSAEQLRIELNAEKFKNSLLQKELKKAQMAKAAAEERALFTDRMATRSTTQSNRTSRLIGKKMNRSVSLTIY
# * marks the source's active call; other numbers are inactive results; . = no result given.
SMILES,hgDAF-12 ag,ssDAF12 agonist,DAX1 inh-1,hcDAF-12 act,DAX1 inh-2,Wee1 stabilizer
Nc1cccc2[nH]c(=O)c3ccccc3c12,0.6,-0.9,1.5,1.6,-0.7,.
Cc1cccnc1NC(=O)C1COc2ccccc2O1 (configuration not stated),3.0,1.4*,-0.7,0.9,0.8,-1.2
O=C(Nc1ccc(Cl)cn1)c1ccc(Oc2ccccc2)cc1,12.8*,-0.5,1.0,3.6,1.5,.
CC(C)(C)c1cc(NC(=O)c2cccc([N+](=O)[O-])c2)no1,.,.,1.1,.,.,5.1
FC(F)(F)c1cc(Cc2nc3ccccc3n2C(CCc2ccccc2)c2nc3ccccc3[nH]2)cc(C(F)(F)F)c1 (configuration not stated),5.5,-1.5,.,0.1,3.9*,.
Cc1noc(C)c1S(=O)(=O)NC(=O)C1(C)CCN1C(=O)c1ccc(C2CCCCC2)cc1 (configuration not stated),2.4,-0.8,.,3.6,0.0,.
CSc1nc2n(n1)C(C)C1=C(CCCC1=O)N2 (configuration not stated),0.0,-1.6,-1.0,-0.5,1.6,9.2*
O=C(CCN1C(=O)/C(=C/c2ccccc2F)SC1=S)NCCCn1ccnc1,1.0,-1.2,-0.3,6.5*,-0.4,.
O=C(CSc1nnc(NC(=O)c2ccccc2F)s1)NCC1CCCO1 (configuration not stated),6.7,-0.8,0.2,4.8,3.8*,.
N/C(=N\OC(=O)c1cc(-c2ccccc2)nc2ccccc12)c1cccnc1,4.5,-1.4,-1.3,0.6,0.5,-1.1
COc1ccc(-c2csc(N)n2)cc1F,3.7,-1.4,4.8*,1.6,2.3,0.3
O=C(O)c1ccc(-n2c(-c3cc(C4CC4)[nH]n3)n[nH]c2=S)cc1,-1.1,-1.0,4.6*,-0.9,0.5,-1.0
Cc1cc(C(=O)COC(=O)c2ccc(N)c([N+](=O)[O-])c2)c(C)n1Cc1ccc2c(c1)OCO2,-1.1,-1.5,0.2,1.2,0.1,5.8
Fc1ccc(NC(=S)Nc2cccnc2)c(Cl)c1,1.6,-1.3,-0.5,-1.9,-0.6,1.3
CCc1ccc(NC(=O)c2cnc3scc(C)n3c2=O)cc1,9.6,1.2*,0.6,5.8*,2.5,-2.2
Cc1ccc(C(C)C)c(OCC(=O)N2CCOCC2)c1,-1.0,-0.8,-0.4,-0.4,0.0,9.2*
O=C1c2cccc(NCCCNCCO)c2C(=O)c2cccc(NCCCNCCO)c21,4.7,1.0*,0.5,4.5,-2.2,.
CCN1C(=S)SC(=O)C1=C1C=C(C)N(Cc2ccco2)C(C)=C1,12.2*,0.3,3.0,6.5*,1.6,3.1
CC(=O)c1ccc(NC(=O)CSc2nc(N3CCOCC3)nc(N3CCOCC3)n2)cc1,3.7,-0.3,0.8,4.0,4.1*,.
COc1ccc(-c2cc3ccccc3oc2=O)cc1,12.7*,0.2,1.7,4.9,1.7,.
Cc1ccc(CSc2nnc(-c3ccc(NS(=O)(=O)c4ccccc4)cc3)o2)cc1,-0.8,1.7*,-0.4,-3.6,0.2,0.8
COCCC(=O)N1CCC(C(=O)Nc2ccc(Oc3ccccc3)nc2)CC1,3.5,-0.8,0.3,5.8*,0.0,.
Cc1ccc(OCC(=O)Nc2cccc(C)n2)c(C)c1,10.8*,-0.3,0.7,3.7,3.2,3.0
O=C(N/N=C\c1ccc(Oc2ccccc2)cc1)c1csnn1,11.4*,0.0,5.4*,1.3,1.9,0.1
CCOC(=O)c1sc(Nc2nc(C)cc(C)n2)nc1C,0.9,-1.6,0.9,-1.1,0.4,1.7
SMILES,hgDAF-12 ag,ssDAF12 agonist,DAX1 inh-1,hcDAF-12 act,DAX1 inh-2,Wee1 stabilizer
COc1cc(NC(=O)[C@H]2O[C@@H](n3cnc4c(N)ncnc43)[C@H](O)[C@@H]2O)cc(OC)c1OC,0.4,-1.5,.,-0.1,-0.2,.
COc1ccccc1NC(=S)NCCc1ccc(S(N)(=O)=O)cc1,-2.0,-1.1,0.3,5.9*,-0.3,-0.7
COC(=O)c1c(NC(=O)c2ccccc2)sc(C(=O)c2ccccc2)c1C,1.9,-0.2,0.6,0.7,0.7,-1.8
COc1ccc2oc(=O)c(-c3nc4ccccc4o3)cc2c1,3.0,-0.2,1.6,-0.1,0.2,1.9
Cc1ccc(S(=O)(=O)CCC(=O)NC2CCCC2)cc1,-1.6,-0.7,0.4,-2.3,0.4,.
CNC(=O)c1cc2c(cn1)[nH]c1ccccc12,6.2,-0.1,0.6,1.4,3.7*,.
C/C(=N\Nc1nncc2ccccc12)c1ccc(C(C)(C)C)cc1,.,.,4.9*,.,.,.
CC(C)NC(=O)Nc1ccc2c(c1)C(=O)N([C@H](C)CO)C[C@H](C)[C@@H](CN(C)C(=O)Nc1ccc(C(F)(F)F)cc1)O2,0.8,-0.4,4.5*,0.8,0.4,.
Cc1ccc(S(=O)(=O)N2C[C@H]3C(=O)C[C@@H](c4ccccc4)N(S(=O)(=O)c4ccc(Br)cc4)[C@H]3C[C@H]2c2ccccc2)cc1,-1.2,-1.4,.,-1.2,0.1,.
CC(=O)Nc1ccc(C(=O)N2CCCCC2c2cc(C(=O)N3CCOCC3)no2)cc1 (configuration not stated),-3.1,-0.9,.,0.0,-1.8,.
CCc1ccc(OC(=O)Nc2ccccc2)cc1,11.5*,0.7,3.1,6.2*,2.1,.
CCOc1ccc2nc(S(=O)(=O)NC(=O)C3(C)CCN3C(=O)c3c(C)noc3C)sc2c1 (configuration not stated),3.2,-1.1,.,-0.6,0.5,.
CCOc1ccccc1N1CC(O)=C(c2nc3ccccc3s2)C1=N,5.0,-1.5,-2.2,-1.1,-2.4,10.4*
Cc1cccc(NC(=O)[C@@H]2CC(=O)O[C@@H]2c2ccccc2)c1C,0.1,-1.0,.,-1.0,-0.8,.
CCC(C)c1ccc(OCC(=O)Nc2cccc(C(=O)Nc3ccc(C(=O)O)cc3)c2)cc1 (configuration not stated),4.4,-0.3,1.4,0.9,4.0*,.
CC(=O)OC(C=C(C)C)C/C(C)=C/COc1c2ccoc2cc2oc(=O)ccc12 (configuration not stated),1.4,-0.5,-1.1,-1.4,-1.9,.
CC(C)(C)c1ccc(OCc2nc(-c3ccccn3)no2)c(Br)c1,11.1*,0.1,2.1,3.0,3.2,-0.9
CN(Cc1ccccc1)C(=O)OCc1cn(Cc2ccccc2C(F)(F)F)nn1,-1.3,-0.4,.,2.2,-0.8,.
